In the supplement of paper PMC7366291:
Counter-ions that a name gives are not always drawn. ± gives the standard deviation.

Test system: Danio rerio Tg(wt1b:EGFP) embryo, pronephros
Assay: glomerular separation, fold change vs DMSO control; higher = glomeruli further apart (abnormal)
Conditions: 25 µM; exposure: 24-48 hpf
Summary of the method: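 From 24 to 48 hpf, at 28.5°C, dechorionated Tg(wt1b:EGFP) zebrafish embryos sat in HEPES-buffered E3 with 0.003% PTU carrying 25 μM compound and 0.5% DMSO. Their pronephroi were imaged dorsally in 96-well plates filled with agarose, using 470 nm light and 10 z-slices. A Fiji macro measured distances and angles between 16 reference points that were set manually on maximum projections, and any value more than 2 SD from its feature mean was excluded. Features are expressed as fold change relative to the mean of DMSO-treated embryos imaged on the same day.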

Question: Which glomerular separation does the source give for CCOc1ccccc1OC(c1ccccc1)C1CNCCO1 (centres undefined) [Reboxetine mesylate] here?
Answer: 1.16 ± 0.43

Question: For CC(C)(O)c1ccccc1CC[C@@H](SCC1(CC(=O)O)CC1)c1cccc(/C=C/c2ccc3ccc(Cl)cc3n2)c1 [Montelukast], which glomerular separation is on record?
Answer: 0.861 ± 0.26

Question: Which glomerular separation does the source give for CN(C)C/C=C(/c1ccc(Br)cc1)c1cccnc1 [Zimelidine dihydrochloride monohydrate] here?
Answer: 0.758 ± 0.25

Question: How did the glomerular separation turn out when Cc1ccc(S(=O)(=O)NC(=O)NN2CC3CCCC3C2)cc1 (centres undefined) [Gliclazide] was run?
Answer: 0.87 ± 0.46

Question: CN[C@H](CC(C)C)C(=O)N[C@H]1C(=O)N[C@@H](CC(N)=O)C(=O)N[C@H]2C(=O)N[C@H]3C(=O)N[C@H](C(=O)N[C@H](C(=O)O)c4cc(O)cc(O)c4-c4cc3ccc4O)[C@H](O)c3ccc(c(Cl)c3)Oc3cc2cc(c3O[C@@H]2O[C@H](CO)[C@@H](O)[C@H](O)[C@H]2O[C@H]2C[C@](C)(N)[C@H](O)[C@H](C)O2)Oc2ccc(cc2Cl)[C@H]1O [Vancomycin hydrochloride] was tested. Which glomerular separation did it give?
Answer: 0.943 ± 0.23

Question: For CC(C)NCC(O)c1ccc2ccccc2c1 (centres undefined) [Pronethalol hydrochloride], which glomerular separation is on record?
Answer: 0.915 ± 0.49

Question: With CC1CS(=O)(=O)CCN1/N=C/c1ccc([N+](=O)[O-])o1 (centres undefined) [Nifurtimox] as the compound, how does the glomerular separation read?
Answer: 0.837 ± 0.36

Question: Which glomerular separation does the source give for c1ccc(C2CN3CCSC3=N2)cc1 (centres undefined) [Tetramisole hydrochloride] here?
Answer: 0.817 ± 0.29

Question: COC1=CC(=O)C[C@@H](C)[C@]12Oc1c(Cl)c(OC)cc(OC)c1C2=O [Griseofulvin] was tested. Which glomerular separation did it give?
Answer: 0.952 ± 0.29

Question: Cc1ncc([N+](=O)[O-])n1CC(O)CCl (centres undefined) [Ornidazole] was tested. Which glomerular separation did it give?
Answer: 0.923 ± 0.39

Question: Cc1noc(NS(=O)(=O)c2ccc(N)cc2)c1C [Sulfisoxazole] was tested. Which glomerular separation did it give?
Answer: 0.975 ± 0.37

Question: Which glomerular separation does the source give for C[C@@]1(O)CCOC(=O)C1 [Mevalonic-D, L acid lactone] here?
Answer: 0.897 ± 0.23

Question: With Clc1cccc(Cl)c1NC1=NCCN1 [Clonidine hydrochloride] as the compound, how does the glomerular separation read?
Answer: 0.954 ± 0.35

Question: CC(=O)N(O)CCCCCNC(=O)CCC(=O)N(O)CCCCCNC(=O)CCC(=O)N(O)CCCCCN [Deferoxamine mesylate] was tested. Which glomerular separation did it give?
Answer: 0.888 ± 0.3

Question: COC(=O)C1=C(C)NC(C)=C(C(=O)OC)C1c1ccccc1[N+](=O)[O-] [Nifedipine] was tested. Which glomerular separation did it give?
Answer: 1.1 ± 0.54

Question: For COc1ccc(-c2ccc(=N)n(CCCC(=O)O)n2)cc1 [Gabazine bromide], which glomerular separation is on record?
Answer: 0.985 ± 0.27

Question: With CCN(CC)C(=O)Nc1ccc(OCC(O)CNC(C)(C)C)c(C(C)=O)c1 (centres undefined) [Celiprolol hydrochloride] as the compound, how does the glomerular separation read?
Answer: 0.729 ± 0.21

Question: For CCN(CC)CCCC(C)Nc1ccnc2cc(Cl)ccc12 (centres undefined) [Chloroquine diphosphate], which glomerular separation is on record?
Answer: 1.16 ± 0.51

Question: Which glomerular separation does the source give for CN(C)CCCN1c2ccccc2CCc2ccccc21 [Imipramine hydrochloride] here?
Answer: 0.946 ± 0.39

Question: For CNCCC(Oc1ccc(C(F)(F)F)cc1)c1ccccc1 (centres undefined) [Fluoxetine hydrochloride], which glomerular separation is on record?
Answer: 1.23 ± 0.69

Question: How did the glomerular separation turn out when COc1ncnc(NS(=O)(=O)c2ccc(N)cc2)c1OC [Sulfadoxine] was run?
Answer: 0.694 ± 0.18

Question: How did the glomerular separation turn out when Cn1c(=O)c2c(ncn2CC(=O)O)n(C)c1=O [Acefylline] was run?
Answer: 1.12 ± 0.41

Question: COc1ccc(C(=O)c2ccccc2O)c(O)c1 [Dioxybenzone] was tested. Which glomerular separation did it give?
Answer: 2.57 ± 1.9

Question: With Cc1ccc(O)c([C@H](CCN(C(C)C)C(C)C)c2ccccc2)c1 [Tolterodine tartrate] as the compound, how does the glomerular separation read?
Answer: 1.13 ± 0.42
